Assay outcomes from PubChem.
HCMV inh = blocks human cytomegalovirus replication; HFF cells, HCMV-luciferase reporter, 72 h; active compounds read low; activity change, negative = inhibition, % at 57.5 µM; 410,000 compounds, 4.5% hits; AID 1259415; in the data active = activity change below about -60%; inconclusive = no clear call, values can overlap the other calls; inactive = above about -39%
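Compounds were evaluated in HFFs infected with an HCMV luciferase reporter virus (MOI 1 PFU/cell). Luciferase in lysates collected 72 h post infection served as the replication measure.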
Vaccinia mCherry = inhibitors of vaccinia virus infection (mCherry reporter signal); 310,000 compounds, 0.63% hits; Vaccinia virus mCherry reporter infection, fluorescence; Potency, µM (highest dose often 36.5 µM), for inactives: at the highest dose activity change, negative = inhibition, hits mostly inhibitors; calls by dose curve; tested in A549 cells; also: potency is read from the fitted curve at half-maximal effect; nearly all actives have a fitted effect of over 35% in size
HCV inhibitor = inhibitors of hepatitis C virus infection. Potency, µM (doses to about 41.8 µM), for inactives: at the top dose activity change, negative = inhibition, actives largely listed as inhibitors. AID 651820. Huh7.5.1 HCVcc-Cre infection, luciferase reporter, 44 h. 340,000 compounds, 3.4% hits; active = well fitted inhibition curve with a large enough effect; inconclusive = small, poorly fitted or top-dose-only effect, or another doubt; inactive = no such curve, though single readings can be large or run the other way; also: potency is read from the fitted curve at half-maximal effect
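Reporter virus HCVcc-Cre (~0.5 moi) infects cells exposed to compound; seeding density 1,000 cells/well with 4 h settling beforehand. Luminescence, 15 sec read, taken 44 h post-infection following a 15 min RT substrate incubation.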
FMDV inh = foot and mouth disease virus antiviral activity. 410,000 compounds, 1.2% hits. FMDV antiviral cell-based qHTS. Potency, µM (highest dose often 57.9 µM), for inactives: top-dose activity change, negative = inhibition, most hits filed as inhibitors; calls by dose curve; tested in HEK293T cells; also: read-out not given here; potency is read from the fitted curve at half-maximal effect; nearly all actives have a fitted effect of over 45% in size
Vaccinia Venus = inhibitors of vaccinia virus (Venus reporter); Vaccinia virus Venus reporter expression, fluorescence; 330,000 compounds, 0.46% hits; Potency, µM (series often up to 36.5 µM), for inactives: at the top dose activity change, negative = inhibition, hits mostly inhibitors; AID 720580; calls by dose curve; tested in A549 cells; also: potency is read from the fitted curve at half-maximal effect; nearly all actives have a fitted effect of over 30% in size
Active calls of the source: *; [ ] = another dose, or the depositor's remark. Only some compounds are listed: those with a hit (about 7.3% of all), similar ones and a draw of the others. % is scaled to controls: 0 for no effect and ±100 for the full control effect.

COCc1nc2ccccc2n1Cc1ccc(C(C)(C)C)cc1 was read as HCMV inh 19.0, Vaccinia mCherry -12.5%, FMDV inh 11.2% and Vaccinia Venus -18.2%.
Screening O=[N+]([O-])c1cc(/C=N/N2CCCCC2)ccc1Cl returned HCMV inh -20.2, Vaccinia mCherry -19.6%, HCV inhibitor 5.5%, FMDV inh 11.4% and Vaccinia Venus -9.8%.
For CCn1c2ccc(OC)cc2c2nc3ccccc3nc21 the results were HCMV inh 54.8, HCV inhibitor 7.94µM*, FMDV inh 0.0% and Vaccinia Venus -24.8%.
Nc1ncnc2c(C3OC(CO)C(O)C3O)c[nH]c12 (stereo unspecified) was read as HCMV inh -97.5*, Vaccinia mCherry 0.282µM*, HCV inhibitor inconclusive, FMDV inh 0.0% and Vaccinia Venus 0.251µM*.
Screening Cc1ccc(-c2ccc(/C=N\NC(=O)C3C(=O)NCC3c3ccccc3)o2)cc1Cl (stereo unspecified) returned HCMV inh 29.8, Vaccinia mCherry inconclusive, HCV inhibitor 8.91µM*, FMDV inh -6.5% and Vaccinia Venus inconclusive.
Cc1cc(OCc2cc(C(=O)N3CCN(C)C(=O)[C@@H]3C)no2)cc(C)c1Cl was read as HCMV inh inconclusive, HCV inhibitor 12.6µM* and FMDV inh inconclusive.
Screening COC(=O)c1ccccc1NC(=O)CCS(=O)(=O)c1nc(-c2ccc3c(c2)OCO3)cc(C(F)(F)F)n1 returned HCMV inh -69.7*, Vaccinia mCherry -8.9%, FMDV inh inconclusive and Vaccinia Venus -15.7%.
Cc1ccc(NC(=O)CN(C)S(=O)(=O)c2ccc3c(c2)CCC(=O)N3)c(C)c1 was read as HCMV inh -0.5, Vaccinia mCherry -10.8%, FMDV inh 0.0% and Vaccinia Venus 7.3%.
For NNC(=O)c1c[nH]c2ccc(OCc3ccccc3)cc12 the results were HCMV inh -31.2, Vaccinia mCherry -23.8%, HCV inhibitor 7.1%, FMDV inh -0.2% and Vaccinia Venus -17.1%.
`Cc1ccnc(N/C=C(\C#N)c2nc(-c3cccc(Br)c3)cs2)c1` gave HCMV inh -80.3*, Vaccinia mCherry -11.4%, HCV inhibitor inconclusive, FMDV inh -10.4% and Vaccinia Venus -5.0%.
COc1ccc(CC(=O)NNC(=O)CCC(=O)Nc2cc(C)ccc2C)cc1 was read as HCMV inh -103.6*, Vaccinia mCherry -17.5%, HCV inhibitor -8.6%, FMDV inh -9.3% and Vaccinia Venus -9.4%.
For COc1ccc(-c2nnc(SCC(=O)N(C)Cc3ccccc3)o2)cc1OC the results were HCMV inh 9.3, Vaccinia mCherry -18.8%, FMDV inh -0.8% and Vaccinia Venus -18.5%.
CC(=O)N1c2ccc(S(=O)(=O)NCC3CCC(C(=O)NCCC(C)C)CC3)cc2CC1C (stereo unspecified) was read as HCMV inh -0.5, Vaccinia mCherry -21.4%, FMDV inh -23.1% and Vaccinia Venus -19.4%.
For CCCCCCCCCC[n+]1ccc(/C=C/c2ccc(N(C)C)cc2)c2ccccc21 the results were Vaccinia mCherry inactive.
`Cc1ccc(N2C(N)=NC(N)=NC23CCCC3)c(C)c1` gave HCMV inh -67.4*, HCV inhibitor 2.0%, FMDV inh -18.2% and Vaccinia Venus 1.4%.
For Cc1cc(Br)c2nc(-c3ccc(F)cc3)c(Cc3cccc(Cl)c3)n2c1 the results were HCMV inh 70.7.
Screening CC(C)CCn1c(=O)c(C(=O)NCc2ccco2)c(O)c2ccccc21 returned HCMV inh 24.0, Vaccinia mCherry inactive[7.34 µM], HCV inhibitor inconclusive, FMDV inh -12.3% and Vaccinia Venus -4.6%[7.34 µM].
`CCN(CC)c1cc2c(cc1F)c(=O)c(S(=O)(=O)c1ccccc1)cn2C` gave HCMV inh inconclusive, Vaccinia mCherry -10.1%, FMDV inh -10.3% and Vaccinia Venus -16.9%.
For COc1ccc(/C=C\c2onc(C)c2S(=O)(=O)N2CCC(C(=O)Nc3ccc(F)cc3F)CC2)cc1 the results were HCMV inh 37.4, Vaccinia mCherry -13.1%, FMDV inh -19.7% and Vaccinia Venus -16.5%.
`COc1ccc(C(=O)NCC(c2ccc(N(C)C)cc2)N2CCc3ccccc32)cc1OC` (stereo unspecified) gave HCMV inh inconclusive, Vaccinia mCherry -0.7%, FMDV inh -17.5% and Vaccinia Venus -11.1%.
Nc1c(C(=O)Nc2ccccc2)sc2nc(-c3ccco3)ccc12 was read as HCMV inh 8.6, HCV inhibitor 11.2µM* and FMDV inh inconclusive.
`CC1CCCN(C2(O)C(=O)Nc3ccc([N+](=O)[O-])cc32)C1` (stereo unspecified) gave HCMV inh -63.2*, HCV inhibitor -16.7% and FMDV inh -3.5%.
Screening C[C@H](NC(=O)[C@@H]1Cc2ccccc2CN1C(=O)OC(C)(C)C)C(=O)NC1CCCCC1 returned HCMV inh active, Vaccinia mCherry -15.0%, HCV inhibitor -16.0%, FMDV inh 8.7% and Vaccinia Venus -3.6%.
Screening Cc1ccc(C(=O)NCCc2ccc(Cl)cc2)cc1-n1c(C)nc2cccnc21 returned HCMV inh inconclusive, Vaccinia mCherry -9.9%, FMDV inh -18.1% and Vaccinia Venus -2.0%.
Screening COc1cccc(/C=C2/SC(=S)N(CC(=O)Nc3nccs3)C2=O)c1 returned Vaccinia mCherry -12.7% and Vaccinia Venus -12.0%.
`N#CC(c1ccc(Cl)cc1)c1ccc(Cl)nn1` (stereo unspecified) gave HCMV inh -81.7*, Vaccinia mCherry inactive, HCV inhibitor 2.0%, FMDV inh 6.0% and Vaccinia Venus -15.1%.
`O=C(c1ccc(Cl)cc1)C(CN1CCCCC1)c1ccccc1` (stereo unspecified) gave HCMV inh -101.0*, Vaccinia mCherry inconclusive, HCV inhibitor 15.8µM*, FMDV inh 14.1µM* and Vaccinia Venus 11.2µM*.
Screening Nc1c(C(=O)Nc2ccccc2Br)sc2nc(-c3cccs3)ccc12 returned HCMV inh -70.9*, Vaccinia mCherry inconclusive, FMDV inh inconclusive and Vaccinia Venus inconclusive.
CCCCCn1c(=O)c(C(=O)Nc2ccccc2S(N)(=O)=O)c(O)c2ccccc21 was read as HCMV inh -100.8*, Vaccinia mCherry -13.3%, HCV inhibitor inconclusive, FMDV inh -12.4% and Vaccinia Venus inconclusive.
COc1ccc(C2/C(=C(\O)c3cccc(OC)c3)C(=O)C(=O)N2c2ccccn2)cc1 (stereo unspecified) was read as HCMV inh -106.7*, HCV inhibitor 6.3% and FMDV inh -20.6%.
Screening CC(=O)c1ccccc1S(=O)(=O)N1CCN(c2nc(-c3cccs3)nc3ccccc23)CC1 returned Vaccinia mCherry inactive and Vaccinia Venus -6.5%.
For Cc1ccc(Cn2nnc3c(=O)[nH]c(C4CCN(C(=O)Cc5ccccc5F)CC4)nc32)cc1 the results were HCMV inh -35.2, Vaccinia mCherry -2.6%, FMDV inh -18.0% and Vaccinia Venus -13.1%.
For CCc1ccc(NC(=O)C(=O)NCC(c2ccc3c(c2)OCO3)N2CCOCC2)cc1 (stereo unspecified) the results were HCMV inh -27.8, Vaccinia mCherry -0.7%, FMDV inh -0.8% and Vaccinia Venus -4.1%.
